Source: PubChem
Compounds with a hit are over-represented: about 3.7% of the library has one in this group of screens.
BoNT-A LC inh2: BoNT A light chain protease inhibition; multiplex microsphere protease substrate cleavage, flow cytometry; inhibition, % at 10 µM; 360,000 compounds, 0.17% hits; also: plate controls were buffer without enzyme for full effect and enzyme alone for no effect
MazF activator: activators of E. coli MazEF toxin-antitoxin RNase; activation, % at 20 µM; 350,000 compounds, 0.32% hits; FAM/BHQ RNA-DNA oligo cleavage fluorescence, 5 h; AID 504720; in the data active = activation above about 50%
Anthrax LF inh2: anthrax lethal factor protease inhibition; AID 588501; 360,000 compounds, 0.12% hits; P15917; multiplex microsphere protease cleavage assay, LF; inhibition, % at 10 µM; also: plate controls were buffer without enzyme for full effect and enzyme alone for no effect
Autofluor counter: counter-screen for toxin protease inhibitors: compound fluorescence. compound autofluorescence counterscreen, microsphere flow cytometry; stronger effect = higher value. fluorescence intensity (test concentration not listed). 360,000 compounds, 3.1% hits. AID 624483; in the data active = fluorescence intensity above about 16000; inconclusive = no clear call, values can overlap the other calls
BoNT F protease: BoNT F light chain protease inhibition; Multiplex microsphere protease cleavage assay, flow cytometry; inhibition, % at 10 µM; 360,000 compounds, 0.22% hits; AID 588497; in the data active = inhibition above about 35%, passing the limit was not always enough; inconclusive = no clear call, values can overlap the other calls; also: plate controls were buffer without enzyme for full effect and enzyme alone for no effect
Starred values were filed as active, the others as inactive; ? = inconclusive; . = not tested or not shown. Rule as the data show it, unless noted: active = inhibition above about 30%; inconclusive = no clear call, values can overlap the other calls; inactive = below that.

SMILES | BoNT-A LC inh2 | MazF activator | Anthrax LF inh2 | Autofluor counter | BoNT F protease
O=C(CN1CCN(c2nc(-c3ccc(F)cc3)cs2)CC1)Nc1ccc2c(c1)OCO2 | -1.7 | 0.4 | -5.3 | 16899* | -5.9
CC(=O)OC[C@@H]1CN(Cc2ccccc2)C[C@H](n2cnc3c(NCc4ccc(F)cc4)ncnc32)O1 | 0.3 | . | 1.7 | 3644 | 6.1
COc1ccccc1CC1(C)C(=O)Nc2c(Cl)cccc21 (configuration not stated) | -0.1 | . | -0.7 | 3521 | -5.0
COc1ccc(S(=O)(=O)N2CCC(C(=O)c3ccc4c(c3)OCCO4)CC2)cc1 | 0.6 | 4.7 | -0.5 | 9619 | 3.6
COc1ccc(C(CNC(=O)c2ccc(S(=O)(=O)Nc3ccccc3OC)cc2)N2CCCC2)cc1 (configuration not stated) | -4.0 | -2.5 | -1.6 | 19637* | -1.2
COC(=O)c1ccc(OC)c(-c2c(OC)cc(OC)cc2OC)c1 | 0.1 | 1.6 | 0.6 | 9608 | -2.5
COCCNC(=O)C1(C)CCCN(Cc2ccc(Cl)c(Cl)c2)C1 (configuration not stated) | 0.8 | . | -9.6 | 2940 | -0.8
Cc1ccc(-c2cc(NC=O)c3ncc(-c4cnn(C)c4)n3c2)cc1 | 0.5 | . | -1.1 | 3887 | -0.3
CCOC(=O)C1CCN(C(c2cc3ccc(C)cc3[nH]c2=O)c2nnnn2C2CCCCC2)CC1 (configuration not stated) | -3.4 | -3.6 | 0.7 | 28733* | 1.3
COc1ccccc1-c1c(C)oc2c(CN3CCN(C)CC3)c(O)ccc2c1=O | ? | 6.3 | -2.0 | 21100* | -2.4
COCCNC(=O)c1ccccc1-c1ccccc1C(=O)O | -0.2 | -3.3 | 1.4 | 2182 | -8.0
COc1cccc(-c2cc(C(=O)NCc3ccco3)no2)c1 | -2.8 | -2.6 | -3.2 | 24153* | -4.6
Cc1cccc(NC(=S)N/N=C/c2cccc([N+](=O)[O-])c2)c1 | 0.2 | 58.0* | -1.7 | 4615 | -0.3
C=CCNc1ncnc2c1ncn2[C@H]1CN(Cc2ccc(-c3ccccc3)cc2)C[C@@H](CO)O1 | 0.3 | . | 1.1 | 3520 | 2.2
O=C(NCc1cccc(C(F)(F)F)c1)C1CCN(c2ncccn2)CC1 | 0.8 | 0.4 | 0.8 | 22251* | 2.2
O=C(O)C1CCC(C(=O)O)SS1 (configuration not stated) | -0.2 | 0.7 | -2.0 | 3527 | -0.3
CC1CN(S(=O)(=O)c2cccc(C(=O)Nc3ccc(N4CCCCC4)cc3)c2)CC(C)O1 (configuration not stated) | -0.4 | -2.3 | -0.3 | 3605 | 0.7
C[N+]1(CC(=O)Nc2ccc(F)cc2)CCN(C(=O)c2ccco2)CC1 | 0.3 | -1.0 | -1.6 | 16539* | 2.7
CCC1(c2ccccc2)NC(=O)N(CC(=O)NCC2COc3ccccc3O2)C1=O (configuration not stated) | -2.0 | -7.9 | 1.1 | ? | 0.2
COCCCN1C(=O)C(CC(=O)NC2CC2)CC(C(=O)N(C(C)C)C(C)C)=C1C (configuration not stated) | -0.1 | . | 2.0 | 5581 | -4.3
CC(Oc1ccccc1F)C(=O)/C=C/N(C)C (configuration not stated) | 0.4 | 6.0 | -0.7 | 9965 | -4.1
CCSc1ccccc1C(=O)NCc1ccc2c(c1)OCO2 | -3.9 | 7.5 | -2.1 | 17574* | -8.7
Cc1ccsc1-c1cc2nc(Nc3ccc(F)cc3)n(C)c(=O)c2s1 | 1.2 | . | -2.3 | 3048 | -4.5
CCN1C[C@@H]2[C@@H]3C(=O)N(Cc4ccccc4)C(=O)[C@@H]3[C@](C)(C1=O)N2C(=O)c1ccc(Cl)cc1 | 0.0 | 8.2 | -3.5 | 3912 | 3.2
COc1ccc(-c2cc(=O)oc3cc4occ(C)c4cc23)cc1 | 1.0 | 6.4 | -2.1 | 22808* | 1.2
SMILES | BoNT-A LC inh2 | MazF activator | Anthrax LF inh2 | Autofluor counter | BoNT F protease
C[C@H](CO)N1C[C@H](C)[C@@H](CN(C)C(=O)Nc2ccc3c(c2)OCO3)Oc2c(NC(=O)Cc3ccccc3)cccc2C1=O | -0.3 | -1.7 | 1.7 | 3081 | -5.4
Cc1ccccc1N=Cc1c(O)n(-c2nccs2)c(=O)c2ccccc12 | 1.0 | 3.8 | 1.4 | 2533 | -1.0
CC12CCC(C(=O)NC(c3ccccc3)c3ccccc3)(OC1=O)C2(C)C (configuration not stated) | 4.2 | -9.0 | 0.0 | 22368* | 4.6
O=C(NC(Cc1c[nH]c2ccccc12)C(=O)O)OCC1c2ccccc2-c2ccccc21 (configuration not stated) | -0.1 | . | 4.0 | 5532 | -4.9
CC(=O)Nc1ccc(NC(=O)C(F)(F)F)cc1 | ? | -4.7 | -1.0 | 22771* | -1.0
Clc1nc(-c2ccccc2)cc(-c2ccc(Br)cc2)n1 | -1.1 | -4.5 | -2.1 | 23930* | -2.6
CC(=O)N(CCN(C(C)=O)c1ccccc1)c1ccccc1 | -1.3 | -11.9 | -1.8 | 3766 | 10.2
O=C(NCc1ccco1)c1cc(-c2ccc(Cl)cc2)on1 | 0.8 | -24.1 | -1.3 | 22771* | 1.2
CNC(=O)C(C)NS(=O)(=O)c1ccc(F)cc1 (configuration not stated) | -4.4 | 6.5 | -1.2 | 21451* | -5.2
COc1ccc(CCn2c(=N)c(S(=O)(=O)c3ccc(Cl)cc3)cc3c(=O)n4ccccc4nc32)cc1 | -36.3 | 37.2 | -15.2 | 21901* | -87.3
CC1CCCN(C(=O)CCS(=O)(=O)Cc2ccccc2)C1 (configuration not stated) | -0.2 | -5.6 | -2.6 | 16402* | 1.9
COCCNc1nnc(SCC(=O)NC2CCCCC2)s1 | 1.3 | 3.9 | -6.5 | 9019 | 0.8
CCn1c(=O)cc(OCC(=O)NCc2cccnc2)c2ccccc21 | ? | -5.7 | 0.3 | 23271* | -3.0
C[C@@H]1CN([C@@H](C)CO)C(=O)Cc2cc(NS(=O)(=O)c3cn(C)cn3)ccc2O[C@@H]1CN(C)C(=O)Nc1ccccc1 | -0.2 | 3.5 | -0.9 | 3465 | -5.8
CCC(C)c1ccc2oc(-c3ccc(NC(=O)c4ncn[nH]4)cc3)nc2c1 (configuration not stated) | -1.0 | -7.6 | 2.5 | 20099* | -2.5
O=C(NCc1ccccc1)c1c[nH]c2cc3c(cc2c1=O)OCCO3 | -0.7 | 36.6 | -3.8 | 16706* | 0.4
O=C(Nc1nccs1)C1CCCN1S(=O)(=O)c1ccc(Cl)cc1 (configuration not stated) | -0.3 | -6.3 | -1.2 | 11397 | -2.2
Cc1ccc(C)c(S(=O)(=O)N2CCCCC2CCNC(=O)C(=O)NCc2ccccc2)c1 (configuration not stated) | 6.3 | -16.6 | 7.9 | ? | 23.5
COC(=O)[C@H](CC(C)C)NC(=O)Nc1ccc2c(c1)OCCO2 | -1.2 | 0.5 | 0.7 | 22561* | -1.1
O=C(CCNC(=O)c1ccc(Br)o1)NCc1ccc(Cl)cc1 | -1.3 | -0.3 | -1.3 | 20990* | -1.3
CC1(C)CC(=O)C=C(c2ccc(F)nc2)C1 | 0.7 | -4.4 | 1.7 | 2960 | 1.0
COCCNC(=O)NC(=O)COC(=O)Cc1ccc2c(c1)OCCO2 | -0.3 | -9.2 | 0.1 | 22511* | 1.1
CCC(C)Nc1c2c(nc3c(-c4ccccc4)c(C)nn13)CCC2 (configuration not stated) | -6.4 | 1.5 | -3.4 | 22116* | -7.9
O=C(CCCn1c(=S)[nH]c2cc3c(cc2c1=O)OCO3)NC1CC1 | -0.8 | 7.3 | -1.4 | 22975* | -2.4
CS(=O)(=O)N1CCN(c2ccc([N+](=O)[O-])c(N3CCOCC3)c2)CC1 | . | -14.4 | . | . | .
